# SMARCA2 activ = increases SMARCA2 function in MMTV reporter cells. 370,000 compounds, 1% hits. activation, % at 9.1 µM. MG213 cells, MMTV-luciferase reporter, dexamethasone, overnight; in the data active means activation above about 7.8%
# bovine MsrA act = bovine methionine sulfoxide reductase A activation | 360,000 compounds, 0.3% hits | activation, % at 10.6 µM | purified bovine MsrA, absorbance read-out; in the data active means activation above about 7.5%
# ABCB6 inh 2 = blocks the human ABCB6 transporter. 360,000 compounds, 0.19% hits. Q9NP58. fluorescence ratio to DMSO, % at 10 µM. K562-ABCB6 porphyrin accumulation, flow cytometry, 1 h; hits give low values. AID 602162;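 active means fluorescence ratio to DMSO below 75%, the collection mean minus 3 SD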;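 further: signal is porphyrin accumulated inside mitochondria; lower ratio means ABCB6 inhibition with less porphyrin fluorescence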
# Target sequence (Q9NP58 whole entry, looked up): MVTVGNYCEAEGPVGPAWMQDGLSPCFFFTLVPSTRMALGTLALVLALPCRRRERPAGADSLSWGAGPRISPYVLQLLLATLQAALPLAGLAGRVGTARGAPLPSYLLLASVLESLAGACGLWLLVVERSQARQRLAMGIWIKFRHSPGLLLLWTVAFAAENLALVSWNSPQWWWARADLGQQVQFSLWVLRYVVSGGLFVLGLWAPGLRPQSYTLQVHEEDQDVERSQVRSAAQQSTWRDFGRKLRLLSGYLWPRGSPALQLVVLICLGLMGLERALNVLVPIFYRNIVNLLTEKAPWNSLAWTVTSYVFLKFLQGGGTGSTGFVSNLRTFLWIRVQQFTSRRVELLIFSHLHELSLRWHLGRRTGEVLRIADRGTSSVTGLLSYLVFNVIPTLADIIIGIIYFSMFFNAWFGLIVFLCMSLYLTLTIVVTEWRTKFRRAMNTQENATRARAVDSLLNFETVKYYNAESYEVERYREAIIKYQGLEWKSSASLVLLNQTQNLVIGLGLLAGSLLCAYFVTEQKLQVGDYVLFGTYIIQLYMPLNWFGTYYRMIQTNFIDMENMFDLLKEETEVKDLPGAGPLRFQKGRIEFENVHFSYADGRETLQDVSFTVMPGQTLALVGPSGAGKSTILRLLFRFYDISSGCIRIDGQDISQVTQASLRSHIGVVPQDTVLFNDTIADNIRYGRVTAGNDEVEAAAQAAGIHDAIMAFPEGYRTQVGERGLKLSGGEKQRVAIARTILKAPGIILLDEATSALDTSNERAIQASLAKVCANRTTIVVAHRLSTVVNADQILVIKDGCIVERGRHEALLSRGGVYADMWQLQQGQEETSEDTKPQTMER
# MsrA inh = inhibitors of bovine MsrA; purified bovine MsrA, absorbance read-out; inhibition, % at 15.5 µM; 360,000 compounds, 0.75% hits; AID 651718; in the data active means inhibition above about 4.5%
# MsrA activ conf = bovine methionine sulfoxide reductase A activation confirmed. 1,000 compounds, 12% hits. purified bovine MsrA, absorbance read-out. shares compounds with bovine MsrA act. activation, % at 10.6 µM. AID 602270; in the data active means activation above about 4%;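 further: enzyme coupled to thioredoxin and thioredoxin reductase with NADPH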
# Hits are given with their value; n = inactive; x = no result shown. Sampled rows, rich in hits. Any-hit rate of the full collection: about 2.1%.
SMILES,SMARCA2 activ,bovine MsrA act,ABCB6 inh 2,MsrA inh,MsrA activ conf
NC(=O)c1ccc(=O)n(Cc2ccc(F)c(F)c2)c1,n,8.0,n,n,n
Cc1cccc(N2CCN(C3=NC(=O)C(=C4CCCCC4)S3)CC2)c1,n,8.0,n,n,n
CNc1ccccc1/C(O)=C(\C#N)C(=O)NCc1cccs1,n,x,x,x,x
CCOC(=O)c1ccc(N2C(=O)Cc3ccccc3C2=O)cc1,n,n,n,n,x
Cc1cccc(C)c1-n1nnnc1-c1nc2cc(Br)ccc2[nH]c1=O,n,8.0,n,n,n
C/C=C/C(=O)N1CCC(C(=O)NCC2COc3ccccc3O2)CC1 (centres undefined),n,x,x,x,x
Cc1cc(NC(=O)CCCC(=O)NCc2cccs2)no1,n,7.9,n,n,n
O=C(C[n+]1cc(-c2ccccc2)n2c1CCC2)c1cccs1,n,8.9,n,n,n
CCOC(=O)NC(=O)CSc1nc(-c2ccc(C)c(C)c2)cn1-c1ccccc1,n,n,n,n,x
CCOC(=O)N1C(=O)C[C@](Sc2ccc(OC)cc2)(C(=O)N(C)C)[C@H]1c1ccc(OC)cc1,n,x,x,x,x
CC1(C)Oc2nc3ccccc3n2/C1=C\C#N,n,8.0,n,n,n
Cc1ccc(Cn2nnc3c(=O)[nH]c(C4CCN(C(=O)Cc5cccs5)CC4)nc32)cc1,n,7.7,n,n,n
Cc1ccc(C)c(S(=O)(=O)N/N=C/c2ccc(F)cc2)c1,n,n,n,n,x
O=C(c1ccccc1)N1CCN(C(=O)c2cc3ccccc3o2)CC1,n,7.7,n,n,n
O=C(CSc1nc2c(c(=O)[nH]1)CCCC2)N1CCOCC1,n,x,x,x,x
CCC(CO)NCc1cc(OC)c(OCC(=O)NCCc2ccccc2)cc1Br (centres undefined),8.3,9.0,n,n,n
Cn1c(CO)cnc1SCC(=O)c1ccc(Br)cc1,n,13,n,n,n
Cc1nn(C)c(C)c1CN(C)C(=O)C1(C)CC1(Br)Br (centres undefined),n,9.6,n,n,n
COc1ccc(C(=O)CSc2nc3ccccc3n2CC(=O)NC(C)(C)C)cc1,n,9.7,n,n,n
CN(C)CCNC(=O)C1Cc2c(-c3ccccc3Oc3ccccc3)ccnc2O1 (centres undefined),n,n,n,n,x
CC(=O)c1sc(Nc2nc3ccc(F)cc3s2)nc1C,n,7.8,n,n,n
COc1ccc(C2C(C(=O)Nc3cc(OC)c(OC)c(OC)c3)CCC(=O)N2c2ccc(OC)cc2)cc1 (centres undefined),n,x,x,x,x
O=C(NC(=O)c1cccc(F)c1)OC[C@@H]1CCCN2CCCC[C@H]12,n,8.8,n,n,n
O=C(c1cc(Cl)cc(Cl)c1)N1CC[C@H]2[C@H](CCCN2Cc2ccc(F)cc2)C1,n,x,x,x,x
Nc1ncnc2c1ncn2[C@@H]1O[C@H](CNCc2ccc(OCc3ccccc3)cc2)[C@@H](O)[C@H]1O,n,7.7,n,n,4.3
SMILES,SMARCA2 activ,bovine MsrA act,ABCB6 inh 2,MsrA inh,MsrA activ conf
Cc1cc(OC(C)CCN2CCC(C(O)(c3ccccc3)c3ccccc3)CC2)ccc1Br (centres undefined),n,x,x,x,x
CC(=O)COc1ccc2cc(-c3ccccc3)c(=O)oc2c1,n,n,n,n,x
COc1ccc(NC(=O)c2cc(-c3cc(F)ccc3OC(C)C)n[nH]2)cc1OC,n,n,n,n,x
CCOc1ccc(NC(=O)c2nn(C)cc2Br)cc1,n,n,n,n,x
C[C@H]1C(=O)[C@]23C[C@H]1CC[C@H]2[C@]1(C)[C@@H](O)CC[C@@](C)(C(=O)O)[C@H]1C[C@@H]3O,n,x,x,x,x
O=C(CSc1nc2ccccc2nc1N1CCCCC1)NCc1ccc(Cl)cc1Cl,n,x,x,x,x
CC1(C)CC(N=c2cc(-c3ccccc3)oc3ccc(Cl)cc23)CC(C)(C)N1,n,n,n,n,x
CCN1CCN(C(=O)c2ccc3c(=O)n(C4CCCC4)c(=S)[nH]c3c2)CC1,n,8.8,n,n,n
COc1ccc(N2CCN(CCCNC(=O)CCOC(C)(C)C)CC2)cc1,n,x,x,x,x
O=C(NCCN1CCOCC1)c1ccccc1Cl,n,17,n,n,n
CCCS(=O)(=O)N1CCC(C(=O)N2CCC(Cc3ccccc3)CC2)CC1,n,n,n,n,x
COc1ccc(N2CCN(Cc3cc4c(cc3O)CCC4)CC2)cc1,n,14,n,n,n
CC(=O)N1N=C(c2ccc(C)cc2)CC1c1ccc2c(c1)OCO2 (centres undefined),n,8.0,n,n,n
Cc1ccccc1NC(=O)c1cccc2c1-c1ccccc1C2=O,n,x,x,x,x
Cc1c(C(=O)NN)sc(=S)n1C,n,n,n,n,x
Cc1ccc(CC(=O)N2CCC(c3nc4c(nnn4Cc4ccccc4)c(=O)[nH]3)CC2)cc1,n,n,n,n,x
COc1ccc(NC(=O)c2cc3c(C)nn(-c4ccccc4)c3s2)cc1,n,x,x,x,x
COc1ccc(S[C@]2(C(=O)N(C)C)CC(=O)N(c3ccccc3)[C@@H]2c2ccc(OC)cc2)cc1,n,x,x,x,x
Cn1c(=N)n(CC(=O)c2ccc(Br)s2)c2ccccc21,n,n,n,n,x
CC[C@H](C)[C@@H](C(=O)NCCCCCCCCCCC(=O)N1CCNCC1)n1cc(CCCCN=C(N)N)nn1,n,9.3,n,n,n
C[C@H]1/C=C/CC(=O)N[C@@H](c2ccc3ccccc3c2)[C@@H](C)/C=C/CC(=O)N[C@H]1c1ccc2ccccc2c1,n,x,x,x,x
Cc1cccc(C)c1OCC(=O)NNC(=O)CNC(=O)c1ccc(OC(F)F)cc1,n,8.1,n,n,n
CCC(=O)NCCCCCCNC(=O)CC,n,n,n,n,x
O=C1c2ccccc2-c2nnc(-c3ccccc3)cc21,n,9.4,n,n,4.0
CC(NC(=O)c1ccc(CS(=O)(=O)c2ccc(Cl)cc2)o1)c1ccc2c(c1)OCCO2 (centres undefined),n,8.6,n,n,n
SMILES,SMARCA2 activ,bovine MsrA act,ABCB6 inh 2,MsrA inh,MsrA activ conf
NCCCCCc1nnc(SCc2ccc(Cl)c(Cl)c2)o1,n,8.3,n,n,n
CCn1c2ccccc2c2cc(NC(=O)COC(=O)c3cc(F)cc(F)c3)ccc21,n,x,x,x,x
COc1cccc(CCNS(=O)(=O)c2c(C)n[nH]c2C)c1,n,x,x,x,x
O=Nc1ccc(NOC(=O)c2ccccc2Br)cc1,n,10.3,n,n,n
Cc1ccc(/C(N)=N/OC(=O)c2ccco2)cc1,n,n,n,n,x
FC(F)(F)c1cc(Oc2ccccc2)nc(-c2ccccn2)n1,n,9.7,n,n,n
CCOC(=O)c1ccccc1NC(=O)CSc1nnc(COc2ccccc2C)n1C,n,9.0,n,n,n
CCOC(=O)[C@H]1[C@H]2COc3ccc(OC)cc3[C@@H]2N2C(=O)CN(Cc3ccc(C)cc3)C(=O)[C@@]12C,n,14,n,n,n
CSc1ccccc1CNC(=O)C1(C)CCCN1CC(C)C (centres undefined),n,n,n,n,x
